# About 7,900 targets were measured; listed, in parts, are those with a hit and a random draw of the rest. About 0.6% of all pairs of compound and target were hits. Unmarked numbers belong to inactive results.
# Compound: CC(C)N(C[C@H]1O[C@@H](n2cnc3c(N)ncnc32)[C@H](O)[C@@H]1O)[C@H]1C[C@@H](CCc2nc3cc(C(C)(C)C)ccc3[nH]2)C1 [pinometostat]
# Assay: log2 fold change, soluble protein after heating vs DMSO (PISA); higher = thermal stabilisation; K562 cells, 10 uM, 30 min; active = over 0.2 and 3.5 SD of the protein, either way, in both replicates (recomputed)
# How it was run: (§1)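 K562 cells at 2×10^6 cells/mL were treated for 30 min with 10 μM compound, and aliquots were heated for 3 min over 48°C-58°C before pooling. Extraction used PBS with 0.5% NP-40 at 4°C, and soluble protein was the supernatant after 21,000xg for 90 min, measured by TMTpro 16plex LC-MS/MS with channel sums equalised. Thermal stability values, relative to control samples and from duplicates, are log2 fold changes.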
# Chain of UniProt P06400 (P06400 whole entry, looked up): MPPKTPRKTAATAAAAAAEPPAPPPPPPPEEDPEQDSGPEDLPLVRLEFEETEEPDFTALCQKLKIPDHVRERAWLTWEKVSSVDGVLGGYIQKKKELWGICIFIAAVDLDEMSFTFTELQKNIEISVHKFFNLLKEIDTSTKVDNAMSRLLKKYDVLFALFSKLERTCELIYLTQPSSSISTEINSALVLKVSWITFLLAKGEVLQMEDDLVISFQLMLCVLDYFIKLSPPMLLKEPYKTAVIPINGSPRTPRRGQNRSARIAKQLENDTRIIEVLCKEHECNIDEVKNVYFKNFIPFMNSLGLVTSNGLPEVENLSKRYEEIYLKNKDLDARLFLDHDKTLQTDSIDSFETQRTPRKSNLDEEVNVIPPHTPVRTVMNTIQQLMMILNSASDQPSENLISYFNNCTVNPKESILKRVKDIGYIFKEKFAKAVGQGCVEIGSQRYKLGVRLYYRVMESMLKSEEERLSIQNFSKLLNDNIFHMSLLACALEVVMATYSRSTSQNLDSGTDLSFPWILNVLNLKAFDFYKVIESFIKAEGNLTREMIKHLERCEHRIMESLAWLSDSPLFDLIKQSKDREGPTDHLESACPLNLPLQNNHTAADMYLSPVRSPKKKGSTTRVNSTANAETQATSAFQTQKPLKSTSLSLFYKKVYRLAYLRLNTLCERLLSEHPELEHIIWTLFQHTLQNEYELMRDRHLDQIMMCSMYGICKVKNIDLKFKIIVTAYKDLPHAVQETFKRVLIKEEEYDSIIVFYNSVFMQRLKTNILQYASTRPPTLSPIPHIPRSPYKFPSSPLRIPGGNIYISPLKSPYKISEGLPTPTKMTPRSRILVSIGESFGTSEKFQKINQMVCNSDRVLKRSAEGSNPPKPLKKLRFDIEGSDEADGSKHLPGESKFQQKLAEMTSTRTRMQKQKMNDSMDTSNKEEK
# Chain of UniProt Q96DM3 (Q96DM3 whole entry, looked up): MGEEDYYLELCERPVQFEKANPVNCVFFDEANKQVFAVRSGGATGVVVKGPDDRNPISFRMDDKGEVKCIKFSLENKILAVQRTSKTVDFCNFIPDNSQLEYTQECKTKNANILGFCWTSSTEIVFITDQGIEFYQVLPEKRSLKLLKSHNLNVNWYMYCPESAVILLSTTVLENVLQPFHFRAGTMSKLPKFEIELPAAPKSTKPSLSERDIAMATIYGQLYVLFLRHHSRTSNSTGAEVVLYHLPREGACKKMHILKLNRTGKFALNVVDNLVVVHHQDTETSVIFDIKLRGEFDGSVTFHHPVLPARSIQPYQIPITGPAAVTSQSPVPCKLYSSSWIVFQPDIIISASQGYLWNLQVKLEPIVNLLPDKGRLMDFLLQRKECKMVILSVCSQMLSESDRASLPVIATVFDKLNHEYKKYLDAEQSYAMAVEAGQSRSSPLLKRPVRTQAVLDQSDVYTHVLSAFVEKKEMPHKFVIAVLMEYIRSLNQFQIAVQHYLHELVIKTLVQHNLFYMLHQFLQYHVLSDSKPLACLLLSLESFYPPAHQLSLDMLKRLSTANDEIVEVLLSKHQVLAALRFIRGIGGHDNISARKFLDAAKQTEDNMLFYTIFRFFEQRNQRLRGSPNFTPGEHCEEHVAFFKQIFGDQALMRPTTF
# Chain of UniProt Q9HB90 (Q9HB90 whole entry, looked up): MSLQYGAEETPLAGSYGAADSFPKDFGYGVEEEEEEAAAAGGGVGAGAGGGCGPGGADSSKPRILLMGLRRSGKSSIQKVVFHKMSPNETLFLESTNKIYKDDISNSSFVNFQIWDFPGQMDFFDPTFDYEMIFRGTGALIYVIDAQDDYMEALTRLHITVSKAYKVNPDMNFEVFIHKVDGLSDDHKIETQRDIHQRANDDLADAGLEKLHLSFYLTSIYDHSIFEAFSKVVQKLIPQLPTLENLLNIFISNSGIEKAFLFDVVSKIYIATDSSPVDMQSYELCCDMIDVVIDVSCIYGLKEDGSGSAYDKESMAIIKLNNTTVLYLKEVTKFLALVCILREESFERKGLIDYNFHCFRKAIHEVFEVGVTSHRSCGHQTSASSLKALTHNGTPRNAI
# Chain of UniProt Q8WWV3 (Q8WWV3 whole entry, looked up): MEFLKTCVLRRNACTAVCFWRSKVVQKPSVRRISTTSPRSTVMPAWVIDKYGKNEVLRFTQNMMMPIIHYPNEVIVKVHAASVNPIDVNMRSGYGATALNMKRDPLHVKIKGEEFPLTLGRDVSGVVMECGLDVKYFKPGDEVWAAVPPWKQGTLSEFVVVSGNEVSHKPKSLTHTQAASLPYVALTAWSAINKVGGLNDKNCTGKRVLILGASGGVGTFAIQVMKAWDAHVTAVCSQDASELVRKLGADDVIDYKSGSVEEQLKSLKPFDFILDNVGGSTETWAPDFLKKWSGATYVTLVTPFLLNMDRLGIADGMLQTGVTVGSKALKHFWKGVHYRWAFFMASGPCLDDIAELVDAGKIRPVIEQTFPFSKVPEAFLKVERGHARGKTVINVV
# Chain of UniProt P63208 (P63208 whole entry, looked up): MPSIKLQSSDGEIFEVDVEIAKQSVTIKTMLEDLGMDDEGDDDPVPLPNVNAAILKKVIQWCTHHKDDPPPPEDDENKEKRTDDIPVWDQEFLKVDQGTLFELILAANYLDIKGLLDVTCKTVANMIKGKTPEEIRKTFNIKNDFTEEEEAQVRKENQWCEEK
# Chain of UniProt Q9NR46 (Q9NR46 whole entry, looked up): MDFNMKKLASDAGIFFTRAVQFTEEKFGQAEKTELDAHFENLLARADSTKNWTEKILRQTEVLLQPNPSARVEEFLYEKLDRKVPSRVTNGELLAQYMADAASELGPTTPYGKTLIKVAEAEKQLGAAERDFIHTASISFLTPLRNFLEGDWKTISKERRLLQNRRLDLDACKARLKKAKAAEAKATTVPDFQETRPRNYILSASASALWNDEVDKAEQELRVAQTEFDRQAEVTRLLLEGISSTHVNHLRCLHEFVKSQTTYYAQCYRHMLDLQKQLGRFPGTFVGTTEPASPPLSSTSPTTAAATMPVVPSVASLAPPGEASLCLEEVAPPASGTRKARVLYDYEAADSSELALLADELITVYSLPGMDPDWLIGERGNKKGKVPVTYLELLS
# Chain of UniProt Q96ER3 (Q96ER3 whole entry, looked up): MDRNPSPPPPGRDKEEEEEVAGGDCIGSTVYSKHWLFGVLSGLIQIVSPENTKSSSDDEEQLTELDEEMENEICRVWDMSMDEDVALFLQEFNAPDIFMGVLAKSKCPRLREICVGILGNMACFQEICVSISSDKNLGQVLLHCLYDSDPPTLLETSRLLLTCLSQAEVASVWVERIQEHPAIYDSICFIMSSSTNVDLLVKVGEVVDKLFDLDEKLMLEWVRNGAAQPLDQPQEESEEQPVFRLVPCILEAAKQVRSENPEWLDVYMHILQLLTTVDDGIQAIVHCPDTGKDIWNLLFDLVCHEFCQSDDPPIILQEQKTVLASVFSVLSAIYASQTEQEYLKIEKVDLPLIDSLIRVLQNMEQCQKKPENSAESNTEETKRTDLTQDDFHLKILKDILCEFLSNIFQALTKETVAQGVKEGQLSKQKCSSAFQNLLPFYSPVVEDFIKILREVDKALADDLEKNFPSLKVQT
# Chain of UniProt Q8TBN0 (Q8TBN0 whole entry, looked up): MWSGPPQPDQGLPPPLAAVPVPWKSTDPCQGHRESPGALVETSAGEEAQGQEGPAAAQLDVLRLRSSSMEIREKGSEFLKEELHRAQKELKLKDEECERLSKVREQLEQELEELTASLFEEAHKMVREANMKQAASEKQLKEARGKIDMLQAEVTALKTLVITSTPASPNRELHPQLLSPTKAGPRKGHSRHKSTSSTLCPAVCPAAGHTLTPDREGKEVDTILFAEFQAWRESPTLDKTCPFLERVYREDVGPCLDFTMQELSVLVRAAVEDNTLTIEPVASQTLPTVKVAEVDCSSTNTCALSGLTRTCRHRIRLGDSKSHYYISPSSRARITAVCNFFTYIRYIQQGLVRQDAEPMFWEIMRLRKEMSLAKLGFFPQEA
# Chain of UniProt Q15418 (Q15418 whole entry, looked up): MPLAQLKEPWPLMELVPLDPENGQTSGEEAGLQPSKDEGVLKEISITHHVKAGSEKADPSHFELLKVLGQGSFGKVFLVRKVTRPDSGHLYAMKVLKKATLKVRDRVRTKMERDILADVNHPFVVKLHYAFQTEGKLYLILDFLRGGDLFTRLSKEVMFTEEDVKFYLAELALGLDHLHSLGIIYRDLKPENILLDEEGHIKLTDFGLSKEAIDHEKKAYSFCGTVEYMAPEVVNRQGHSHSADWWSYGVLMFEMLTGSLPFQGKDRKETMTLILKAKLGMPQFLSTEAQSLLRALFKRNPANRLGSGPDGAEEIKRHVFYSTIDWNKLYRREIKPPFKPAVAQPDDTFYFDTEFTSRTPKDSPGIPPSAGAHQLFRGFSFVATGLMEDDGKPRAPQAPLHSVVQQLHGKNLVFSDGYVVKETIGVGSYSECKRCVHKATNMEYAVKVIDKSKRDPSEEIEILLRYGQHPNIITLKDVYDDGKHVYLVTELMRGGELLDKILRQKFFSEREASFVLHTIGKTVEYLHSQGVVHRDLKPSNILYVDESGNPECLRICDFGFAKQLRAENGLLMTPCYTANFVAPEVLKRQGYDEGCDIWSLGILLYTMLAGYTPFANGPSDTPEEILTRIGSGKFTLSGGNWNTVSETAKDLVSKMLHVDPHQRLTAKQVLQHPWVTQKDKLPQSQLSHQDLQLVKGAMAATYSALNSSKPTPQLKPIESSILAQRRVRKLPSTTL
# Chain of UniProt Q8NBX0 (Q8NBX0 whole entry, looked up): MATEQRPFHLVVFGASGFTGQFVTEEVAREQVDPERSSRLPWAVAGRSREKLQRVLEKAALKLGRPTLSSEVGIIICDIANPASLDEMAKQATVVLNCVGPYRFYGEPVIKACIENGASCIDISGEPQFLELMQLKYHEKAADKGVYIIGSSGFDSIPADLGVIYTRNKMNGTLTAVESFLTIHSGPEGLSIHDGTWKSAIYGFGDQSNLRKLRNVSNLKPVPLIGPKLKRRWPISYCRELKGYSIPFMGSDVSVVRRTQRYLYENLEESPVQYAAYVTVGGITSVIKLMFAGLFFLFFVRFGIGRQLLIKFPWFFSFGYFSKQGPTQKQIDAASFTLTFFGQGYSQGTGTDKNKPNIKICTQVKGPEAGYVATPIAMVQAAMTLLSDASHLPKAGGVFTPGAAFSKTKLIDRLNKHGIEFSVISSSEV
row,Target,log2 fold change
1,ROCK2 (UniProt O75116),0.021
2,SCCPDH (UniProt Q8NBX0),-0.073
3,RB1 (UniProt P06400),-0.006
4,RAB3IL1 (UniProt Q8TBN0),-0.029
5,SDCBP (UniProt O00560),0.057
6,RTN4IP1 (UniProt Q8WWV3),0.02
7,SGPL1 (UniProt O95470),0.1
8,RPS14 (UniProt P62263),-0.013
9,RAD51 (UniProt Q06609),-0.024
10,SH3GLB2 (UniProt Q9NR46),-0.004
11,RPS5 (UniProt P46782),0.091
12,RAD50 isoform 2 (UniProt Q92878),-0.013
13,RPS13 (UniProt P62277),0.345
14,RHOA (UniProt P61586),-0.023
15,SLC12A9 (UniProt Q9BXP2),-0.018
16,SCG3 (UniProt Q8WXD2),-0.139
17,RSF1 (UniProt Q96T23),-0.123

row,Target,log2 fold change
1,RPS3 (UniProt P23396),0.128
2,RPS6KA1 isoform 2 (UniProt Q15418),-0.006
3,RRAGC (UniProt Q9HB90),-0.008
4,SERINC3 (UniProt Q13530),-0.01
5,RBM25 (UniProt P49756),-0.039
6,SKP1 (UniProt P63208),-0.08
7,RARS (UniProt P54136),0.32
8,RDH11 (UniProt Q8TC12),0.013
9,RPS15 (UniProt P62841),0.088
10,RPS18 (UniProt P62269),0.149
11,RETSAT (UniProt Q6NUM9),-0.012
12,RMC1 (UniProt Q96DM3),-0.015
13,SAAL1 (UniProt Q96ER3),0.073
14,RPA1 (UniProt P27694),-0.021
15,RAC1 (UniProt P63000),-0.127
16,SDHC (UniProt Q99643),-0.086
17,SERPINA7 (UniProt P05543),0

# Compound: CC1=C(C(CC(=O)N1)C2=CC=C(C=C2)C(F)(F)F)C(=O)NC3=C(C=C4C(=C3)C=NN4)F
# Assay: as above
# How it was run: as §1
row,Target,log2 fold change
1,ROCK2 (UniProt O75116),0.29 (active)
2,SCCPDH (UniProt Q8NBX0),-0.031
3,RB1 (UniProt P06400),-0.007
4,RAB3IL1 (UniProt Q8TBN0),-0.004
5,SDCBP (UniProt O00560),0.073
6,RTN4IP1 (UniProt Q8WWV3),-0.039
7,SGPL1 (UniProt O95470),-0.025
8,RPS14 (UniProt P62263),0.035
9,RAD51 (UniProt Q06609),0.05
10,SH3GLB2 (UniProt Q9NR46),0.001
11,RPS5 (UniProt P46782),0.034
12,RAD50 isoform 2 (UniProt Q92878),-0.008
13,RPS13 (UniProt P62277),0.035
14,RHOA (UniProt P61586),0.002
15,SLC12A9 (UniProt Q9BXP2),0.028
16,SCG3 (UniProt Q8WXD2),0.05
17,RSF1 (UniProt Q96T23),0.028

row,Target,log2 fold change
1,RPS3 (UniProt P23396),0.031
2,RPS6KA1 isoform 2 (UniProt Q15418),0.017
3,RRAGC (UniProt Q9HB90),0.024
4,SERINC3 (UniProt Q13530),0
5,RBM25 (UniProt P49756),-0.001
6,SKP1 (UniProt P63208),0.042
7,RARS (UniProt P54136),0.03
8,RDH11 (UniProt Q8TC12),-0.028
9,RPS15 (UniProt P62841),0.071
10,RPS18 (UniProt P62269),0.063
11,RETSAT (UniProt Q6NUM9),-0.037
12,RMC1 (UniProt Q96DM3),0.028
13,SAAL1 (UniProt Q96ER3),0.026
14,RPA1 (UniProt P27694),-0.007
15,RAC1 (UniProt P63000),-0.093
16,SDHC (UniProt Q99643),0.193
17,SERPINA7 (UniProt P05543),0.077

# Compound: CC1=C(C2=C(C=C1)C(=O)C3=CC=CC=C3N2CCCN)C
# Assay: as above
# How it was run: as §1
row,Target,log2 fold change
1,ROCK2 (UniProt O75116),0
2,SCCPDH (UniProt Q8NBX0),0.023
3,RB1 (UniProt P06400),-0.035
4,RAB3IL1 (UniProt Q8TBN0),0.037
5,SDCBP (UniProt O00560),-0.007
6,RTN4IP1 (UniProt Q8WWV3),0.14
7,SGPL1 (UniProt O95470),0.146
8,RPS14 (UniProt P62263),-0.586 (active)
9,RAD51 (UniProt Q06609),0.102
10,SH3GLB2 (UniProt Q9NR46),-0.021
11,RPS5 (UniProt P46782),-0.551 (active)
12,RAD50 isoform 2 (UniProt Q92878),0.006
13,RPS13 (UniProt P62277),-0.759 (active)
14,RHOA (UniProt P61586),-0.007
15,SLC12A9 (UniProt Q9BXP2),0.056
16,SCG3 (UniProt Q8WXD2),-0.359
17,RSF1 (UniProt Q96T23),-1.48 (active)

row,Target,log2 fold change
1,RPS3 (UniProt P23396),-0.497 (active)
2,RPS6KA1 isoform 2 (UniProt Q15418),0.018
3,RRAGC (UniProt Q9HB90),0.034
4,SERINC3 (UniProt Q13530),-0.039
5,RBM25 (UniProt P49756),0.042
6,SKP1 (UniProt P63208),-0.049
7,RARS (UniProt P54136),0.009
8,RDH11 (UniProt Q8TC12),0.103
9,RPS15 (UniProt P62841),-0.574 (active)
10,RPS18 (UniProt P62269),-0.531 (active)
11,RETSAT (UniProt Q6NUM9),0.059
12,RMC1 (UniProt Q96DM3),0.039
13,SAAL1 (UniProt Q96ER3),0.239 (active)
14,RPA1 (UniProt P27694),0.202
15,RAC1 (UniProt P63000),-0.002
16,SDHC (UniProt Q99643),0.108
17,SERPINA7 (UniProt P05543),-0.245

# Reference: the supplement of paper PMC10849652
